Compound activity (PubChem BioAssay)
esBAF inh = SWI/SNF esBAF complex inhibition | mouse ES cells, Bmi1-luciferase knock-in reporter, 24 h; 100% = twice the neutral-well signal | 350,000 tested, 2% active | AID 602393 | reporter increase, % at 12.5 µM; in the data active means activation above about 40%; inconclusive means no clear call, values can overlap the other calls;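 further: 0% = median of the plate's neutral control wells and 100% = double that signal; a rise in the Bmi1 reporter signal indicates esBAF inhibition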
SMARCA2 activ = increases SMARCA2 function in MMTV reporter cells | MG213 cells, MMTV-luciferase reporter, dexamethasone, overnight | activation, % at 9.1 µM | 370,000 tested, 1% active | AID 652017; in the data active means activation above about 7.8%;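 further: 0% = vehicle wells and 100% = reference activator wells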
Wnt act = Wnt/beta-catenin pathway activation. Wnt/beta-catenin reporter cell assay, activator, plate reader. activation, % at 9.35 µM. 300,000 tested, 1.2% active; in the data active means activation above about 30%, passing the limit was not always enough; inconclusive means no clear call, values can overlap the other calls;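 further: 0% = neutral control wells and 100% = positive control wells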
MLL AF4-AF9 inh = blocks AF4 peptide binding to human AF9. 350,000 tested, 0.47% active. AlphaScreen, biotin-AF4 peptide binding to FLAG-AF9. P42568. inhibition, % at 10 µM;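 active means every replicate reaching a set inhibition limit, whatever the replicate mean, cut at about 25% in these data; inconclusive means mean inhibition reaches that limit but some replicates miss it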;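 further: 0% = plate neutral control median and 100% = total signal loss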
FGF22 binding = binders of recombinant human FGF22 by thermal shift | Q9HCT0 | SYPRO orange fluorescence; percent of sucrose octasulfate shift, DMSO zero | activity (Tm shift, normalised), % at 9.99 µM | 340,000 tested, 1.5% active | AID 651658;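 active means mean Tm shift, scaled 0 neutral to 100 positive control, at about 1.3% or above, every replicate too, limit read from the data; inconclusive means no clear call, values can overlap the other calls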
Target sequence (Q9HCT0 whole entry, looked up): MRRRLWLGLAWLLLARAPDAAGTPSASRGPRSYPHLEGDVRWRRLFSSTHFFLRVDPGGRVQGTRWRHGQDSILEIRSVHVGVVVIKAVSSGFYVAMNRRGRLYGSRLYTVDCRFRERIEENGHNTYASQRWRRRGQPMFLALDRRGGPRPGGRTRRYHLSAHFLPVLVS
MITF act = activators of MITF-driven TRPM1 promoter activity in SK-MEL-5 cells; SK-MEL-5 TRPM1-promoter luciferase, 24 h; % of positive control, neutral wells = 0; AID 588334; 300,000 tested, 0.75% active; activation, % at 12.5 µM;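 active means mean activation of at least 80% with every replicate also reaching 80%; inconclusive means mean reaches 80% but some replicate falls short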;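 further: 0% = neutral control wells and 100% = parthenolide positive control wells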
* = called active by the depositor; ? = inconclusive; nt = not tested or not shown. Only some compounds are listed: those with a hit (about 4.3% of all), similar ones and a draw of the others.

SMILES | esBAF inh | SMARCA2 activ | Wnt act | MLL AF4-AF9 inh | FGF22 binding | MITF act
COc1ccc(C(O)c2nc(-c3ccccc3)cs2)cc1 (stereo unspecified) | 9 | -2 | -1 | -3 | 1 | nt
C/C(=N\Nc1ccc(Cl)cc1)c1ccccn1 | 48* | 2 | nt | nt | nt | 29
C/C(=N\NC(=O)c1ccccn1)c1ccc(Cl)cc1 | nt | 5 | 47* | 0 | 0 | nt
CCCOC(=S)N/C(=N\S(=O)(=O)c1ccccc1)c1ccccc1 | -1 | 7.9* | -2 | nt | nt | 4
C[C@@H]1CN([C@H](C)CO)C(=O)c2cc(C#Cc3cccnc3)cnc2O[C@@H]1CN(C)Cc1cccnc1 | 1 | nt | nt | -4 | nt | nt
O=C(NCCc1ccccc1)c1cccc(NC(=O)C2CCC2)c1 | 57* | 2 | 7 | -3 | 0 | 43
CCC(=O)Nc1sc2c(c1C(N)=O)CCN(Cc1ccccc1)C2 | 31 | 0 | 39* | -6 | 0 | nt
COc1ccc(S(=O)(=O)N(C)C[C@@H]2OCCCC[C@H](C)Oc3ccc(NC(=O)c4ccncc4)cc3C(=O)N([C@H](C)CO)C[C@H]2C)cc1 | -1 | nt | nt | 2 | 0 | nt
Cc1noc(C)c1NC(=O)Nc1cccc2c1O[C@H](CN(C)C(=O)Nc1c(C)noc1C)[C@H](C)CN([C@H](C)CO)C2=O | 5 | nt | nt | -2 | 0 | nt
CC(=O)c1ccc2c(c1)Cc1cc(C(C)=O)ccc1-2 | nt | 7 | 46* | nt | nt | 93*
CCc1cccc2c(C(=O)C(F)(F)F)cn(CC(=O)N3CCOCC3)c12 | nt | -1 | 6 | -2 | 43* | -5
Cc1nc2ccc(NC(=O)Cc3cccc(F)c3)cc2s1 | nt | 2 | 0 | 2 | 0 | -4
COc1cc(C(=O)Nc2nnc(SC)s2)c([N+](=O)[O-])cc1OC | nt | 3 | 0 | 0 | 44* | -1
CC(=O)Nc1sc(C)c(C)c1C(=O)OCC(=O)Nc1ccccc1 | 18 | 3 | 2 | -1 | 0 | 14
O=C(O)C[C@H]1C[C@@H]2c3cc(NS(=O)(=O)c4ccc(F)cc4)ccc3O[C@@H]2[C@@H](CO)O1 | 1 | nt | nt | -4 | 0 | nt
COc1ccc2c3c(n(C)c2c1)[C@H](CO)NCC31CCN(Cc2cc(-c3ccccc3)on2)CC1 | nt | nt | nt | 39* | nt | nt
Cc1ccc(S(=O)(=O)N(C)C[C@H]2Oc3ccc(NS(=O)(=O)c4c(C)noc4C)cc3C(=O)N([C@H](C)CO)C[C@H]2C)cc1 | -3 | nt | nt | -2 | 0 | nt
CCOC(=O)c1cc2ccc3ccccc3c2s1 | 75* | 1 | nt | nt | nt | 53
NC(=O)c1cccc(-c2coc3c(C(=O)NCc4ccccc4)cccc23)c1 | 50* | 0 | -2 | 1 | -1 | nt
CC(=O)N1[C@@H]2c3ccc(C4=CCCCC4)c(=O)n3C[C@H]1[C@H](CO)[C@H]2C(=O)NCc1cc(F)cc(F)c1 | -1 | nt | nt | 0 | 0 | nt
O=c1c2c3c(sc2nc2n1CCCCC2)CCCCC3 | 62* | nt | nt | nt | nt | 51
N/C(=N\OC(=O)c1ccncc1)c1cccc([N+](=O)[O-])c1 | 54* | 1 | 14 | 3 | 0 | nt
O=C(Nc1nc2c(F)cc(F)cc2s1)c1ccco1 | 1 | 2 | 46* | -6 | 0 | nt
O=C(Nc1nccs1)c1ccc(-c2ccc(F)c(Cl)c2)o1 | 57* | 3 | 11 | 1 | 0 | 113*
O=C(Nc1ccc2ccccc2c1)c1ccccc1O | nt | -4 | 8 | -1 | 0 | 5
SMILES | esBAF inh | SMARCA2 activ | Wnt act | MLL AF4-AF9 inh | FGF22 binding | MITF act
C[C@@H]1CN([C@H](C)CO)C(=O)c2cc(N(C)C)ccc2O[C@H]1CN(C)C | -2 | nt | nt | -4 | 0 | nt
COCCn1c(C)nnc1SCC(=O)Nc1ccccc1[N+](=O)[O-] | nt | 0 | 51* | 0 | 0 | -8
O=C(O)/C=C/c1cccc(OCc2ccccc2)c1 | 4 | -5 | 1 | -1 | 0 | 5
COc1ccc(CNC(=O)CSc2nc(C)cs2)cc1 | nt | -7 | nt | -5 | 43* | -6
CSc1ccccc1OCc1cc(C(=O)NCCc2nc(C)cc(C)n2)no1 | 34 | 3 | 13 | 3 | 0 | 52
CO[C@@H]1CN(C)C(=O)c2ccc(NC(=O)c3cnccn3)cc2OC[C@@H](C)N(C(C)=O)C[C@H]1C | -1 | nt | nt | -2 | 0 | nt
